Screening data from PubChem BioAssay.
TrxR1 inh: rat TrxR1 inhibition | recombinant rTrxR1, NADPH fluorescence consumption, selenite substrate | 1% of 390,000 active | Potency, µM (doses to about 114 µM), for inactives: at the top dose activity change, negative = inhibition, most hits filed as inhibitors | AID 588453 | O89049; further: potency means the concentration at half of the fitted maximal effect; nearly all actives have a fitted effect of over 65% in size
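Rat TrxR1 (90 nM in the dispensed reagent) was pre-reduced with 400 uM NADPH for 5 min at room temperature, then incubated with compound for 15 min. After 400 uM selenite was added, NADPH fluorescence (Ex 340/Em 450 nm) was followed for 8 min.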
FBPA coupling cs: counter-screen for Giardia aldolase inhibitors: coupling enzyme system. coupling enzyme system counterscreen, AmpLite Red fluorescence. activity change, negative = inhibition, % at 58.2 µM, hits read low. 0.67% of 290,000 active. AID 2472; in the data active means activity change below about -30%
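Final compound at 57.5 uM, incubated 10 min at RT with coupling enzyme reagent (glyceraldehyde-3-phosphate), then 20 min with substrate and AmpLite Red detection. Fluorescence read at 525/598 nm; tests interference with the coupling assay, not aldolase inhibition.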
RORgamma inh: inhibitors of mouse ROR gamma transcriptional activity | P51450 | Drosophila S2 Gal4-RORgamma UAS-luciferase reporter, 20 h | Potency, µM (titrated, usually from 53.6 µM), for the others: at the highest dose activity change, negative = inhibition, most hits filed as inhibitors | 5.4% of 310,000 active | AID 2551; further: potency means the concentration at half of the fitted maximal effect; nearly all actives have a fitted effect of over 60% in size
Target sequence (P51450 whole entry, looked up, the tested form may be a part): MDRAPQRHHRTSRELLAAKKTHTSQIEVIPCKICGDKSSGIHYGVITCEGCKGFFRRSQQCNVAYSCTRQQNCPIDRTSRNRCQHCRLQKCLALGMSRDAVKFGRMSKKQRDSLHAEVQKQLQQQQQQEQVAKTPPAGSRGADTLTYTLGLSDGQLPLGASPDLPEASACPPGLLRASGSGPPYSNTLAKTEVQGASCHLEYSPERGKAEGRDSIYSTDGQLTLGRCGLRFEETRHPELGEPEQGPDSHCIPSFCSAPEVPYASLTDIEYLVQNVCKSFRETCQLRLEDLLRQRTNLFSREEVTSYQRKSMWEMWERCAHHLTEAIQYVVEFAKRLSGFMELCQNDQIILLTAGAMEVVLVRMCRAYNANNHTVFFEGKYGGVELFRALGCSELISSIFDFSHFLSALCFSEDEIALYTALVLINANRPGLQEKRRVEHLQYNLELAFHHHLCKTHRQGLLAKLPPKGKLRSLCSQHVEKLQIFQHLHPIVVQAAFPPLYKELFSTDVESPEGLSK
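Drosophila Schneider cells stably carrying a metallothionein-driven Gal4 DBD–ROR gamma fusion and a UAS-Photinus luciferase reporter were exposed to compound for 1 hr, then induced with copper sulfate (700 uM final) for 20 hr at ambient temperature before luminescence reading.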
TrxR1 substrate: rat thioredoxin reductase 1 substrate activity; O89049; purified TrxR1 substrate turnover, NADPH consumption readout; Potency, µM (top dose mostly 114 µM), inactives show at the highest dose activity change, negative = substrate turnover; 0.01% of 390,000 active; further: potency means the concentration at half of the fitted maximal effect; nearly all actives have a fitted effect of over 50% in size
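Rat TrxR1, dispensed at 90 nM, was prereduced with 400 uM NADPH (final) for 5 min at ~22 deg C, then incubated with compound 15 min before 400 uM selenite. A first-read NADPH fluorescence drop versus no-compound background flagged substrates.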
Gal4-VP16 FLuc: Gal4-VP16 reporter inhibition counter-screen | 3.5% of 310,000 active | Drosophila S2 Gal4-VP16 UAS-luciferase, luminescence, 20 h | Potency, µM (series often up to 53.6 µM), without a hit: at the highest dose activity, negative = inhibition, hits mostly inhibitors | AID 2546;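 further: Gal4-VP16 expression switched on by copper sulfate through the metallothionein promoter; potency means the concentration at half of the fitted maximal effect; nearly all actives have a fitted effect of over 50% in size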
GALK inhibitor: blocks human galactokinase activity; Purified GALK, Kinase-Glo residual ATP luminescence; AID 1868; 0.007% of 270,000 active; Potency, µM (highest dose often 57.5 µM), for inactives: at the highest dose activity change, negative = inhibition, most hits filed as inhibitors; further: potency means the concentration at half of the fitted maximal effect
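Luminescence from leftover ATP (Ultra-Glo luciferase/luciferin) served as read-out after a 1 h room-temperature reaction of 5 nM GALK with 35 uM ATP and 100 uM galactose.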
The depositor's hits bear a star; ? = inconclusive; . = no result given; [ ] = another dose, or the depositor's remark. In the library only some 5.9% were active in any assay of this set; here they are far more common. Unless noted, the call rests on the fitted dose curve; in most records, active means well fitted curve in the direction sought with a large enough effect; inconclusive means small, poorly fitted or top-dose-only effect, or another doubt; inactive means no such curve, though single readings can be large; an effect the other way counts as inactive or inconclusive. On the % scale 0 is the no-effect control and ±100 the full control effect.

SMILES	TrxR1 inh	FBPA coupling cs	RORgamma inh	TrxR1 substrate	Gal4-VP16 FLuc	GALK inhibitor
O=C(COC(=O)CCN1C(=O)/C(=C\C=C\c2ccccc2)SC1=S)Nc1ccc(Br)cc1	-14%[57.1 µM]	-1	-40%	-3%[57.1 µM]	?	1%
O=C(O)c1cccc(CSc2nnc(-c3ccc(Cl)cc3)o2)c1	21%	4	?	4%	0.79µM*	-3%
O=C(CN1c2cccc3cccc(c23)S1(=O)=O)Nc1c(F)c(F)c(F)c(F)c1F	1%[2.29 µM]	.	.	8%[57.1 µM]	.	.
COc1ccc(NC(=S)N(CCCN2CCOCC2)C(C)c2cc3cccc(OC)c3o2)cc1 (stereo not drawn)	9%	3	-2%	6%	-8%[10 µM]	0%
CCCCCCCCCCOC(=O)Cn1c(COc2ccccc2OC)[n+](C)c2ccccc21	?	1	?	-17%	4.5µM*	0%
CCOC(=O)C1(Cc2ccc(OC)cc2)CCN(C(=O)c2cc(C)on2)CC1	19%	1	3%	1%	5%	2%
CC(/C=C/c1ccc(N(C)C)cc1)=N\N=C(/N)SC1CC(=O)N(c2ccc(C(=O)O)cc2)C1=O (stereo not drawn)	-16%	2	0.79µM*	-16%	2.2µM*	-3%
CC1CN(C(=O)CCC(=O)NC(C)c2ccccc2)c2cc(Cl)ccc2O1 (stereo not drawn)	11%[57.1 µM]	0	30%	5%[57.1 µM]	-2%	.
Cc1ccc([N+](=O)[O-])cc1NC(=O)c1ccccc1	16%[57.1 µM]	-1	11%	5%[57.1 µM]	-13%	17%
N/C(=N\OC(=O)c1cccc(F)c1)c1ccccn1	15%	.	?	-2%	?	15%
O=C(CSc1nnc(-c2ccc3c(c2)OCO3)o1)Nc1ncc(Cl)cc1Cl	9%	1	0.79µM*	-3%	0.56µM*	0%
CCOc1ccc(CNC(=S)N/N=C/c2ccc(OC)c(OC)c2)cc1	2%	4	11µM*	-7%	10µM*	0%
CC(C)Cn1c(-c2cccnc2)nc2c1c(=O)[nH]c(=O)n2CC(C)C	15%	0	-7%	9%	-4%	11%
COc1ccc(/C=N/Nc2nc(=O)[nH]nc2C)cc1[N+](=O)[O-]	-5%[57.1 µM]	-1	-4%	-14%[57.1 µM]	1%	0%
Cc1ccccc1-c1nc(CS(=O)CC(=O)NCc2ccccc2)c(C)o1 (stereo not drawn)	-53%	1	-21%	11%[57.1 µM]	-3%	3%
O=C(CCCCl)Nc1c2c(nn1-c1ccccc1)CSC2	27%	0	-11%	5%	3%	-1%
Cc1ccccc1-c1nnc(-c2ccc(Br)cc2)o1	11%[57.1 µM]	1	-45%	14%[57.1 µM]	2.8µM*	3%
CN1CCN(C(=S)NC(=O)/C=C/c2ccccc2)CC1	-7%	2	11µM*	3%	?	-3%
COc1ccc(-n2ncc3c(N4CCC(C)CC4)ncnc32)cc1	9%	0	8.9µM*	14%	?	.
O=C(NC1CC1)c1sc2ccccc2c1Cl	11%	2	-4%	3%	6%	-1%
COc1ccc(N2CCN(C(CNC(=O)c3cccs3)c3ccco3)CC2)cc1 (stereo not drawn)	11%	.	.	-1%	.	.
CCOC(=O)c1cnc2ccc(OC)cc2c1Nc1ccc2c(c1)OCCO2	-2%	-20	18%	-9%	-9%	0%
Cc1ccc(N2C(=S)NC3c4cc(Cl)ccc4OC2(C)C3C(=O)N(C)C)cc1 (stereo not drawn)	-12%	2	11µM*	-4%	-20%	2%
O=C(N/N=C/c1cn(-c2cccs2)nc1-c1ccccc1)c1ccccc1Cl	2%	0	3.5µM*	4%	7.9µM*	1%
Cc1ccc(-c2cc3cccc[n+]3cc2-c2ccc(C)cc2)cc1	-18%	-1	?	69%	13µM*	3%
SMILES	TrxR1 inh	FBPA coupling cs	RORgamma inh	TrxR1 substrate	Gal4-VP16 FLuc	GALK inhibitor
COc1ccc(Cc2nnc(NC(=O)CSc3ccc(C)cc3)s2)cc1OC	18%[57.1 µM]	10	11µM*	10%[57.1 µM]	?	0%
Oc1ccc(CN2CCc3ccccc3C2)c2cccnc12	?	-5	1µM*	-1%	?	3%
NNc1nc(Nc2ccccc2)nc(Nc2ccccc2)n1	2%[57.1 µM]	-6	16µM*	0%[57.1 µM]	-24%	7%
C=CCn1c(CNS(=O)(=O)c2ccc(F)cc2)n[nH]c1=S	-14%	.	-14%	0%	1%	6%
Cc1ccc(NC(=S)Nc2cc(C(=O)O)ccc2N2CC3CC(C2)c2cccc(=O)n2C3)cc1C (stereo not drawn)	1%	1	5µM*	6%	20µM*	1%
Cc1ccc2c(c1)C1CN(C)CCC1N2C(=S)NC(=O)c1ccc(Br)cc1 (stereo not drawn)	-16%	3	0.11µM*	-3%	-73%	-1%
CCCC1S/C(=N/N=C/c2ccco2)NC1=O (stereo not drawn)	-34%	-1	1.6µM*	-23%	3.2µM*	1%
CN(C)S(=O)(=O)Oc1ccc(C(=O)Nc2cccc(Cl)c2)cc1	1%	-26	?	-10%	13µM*	2%
CCCCNC(=O)CCC(=O)Nc1ncc(-c2ccc(C)cc2)n1C	13%	2	2µM*	0%	4µM*	4%
COc1ccc2[nH]c(C(=O)N3CCN(c4ccccc4F)CC3)c(C)c2c1	11%	-1	6%	-2%	9%	-2%
O=c1c2sccc2[nH]c(=S)n1Cc1ccccc1	-21%	1	1.8µM*	-9%	2.8µM*	2%
CCCCN(C)C(=O)c1ccc2c(=O)n3nc(Nc4cc(C)ccc4C)sc3nc2c1	1%	.	.	-6%	.	.
CC(c1ccccc1)n1c(-c2ccncc2)n[nH]c1=S (stereo not drawn)	-12%[57.1 µM]	-1	?	4%	?	0%
c1ccc2c(c1)CCN(c1nc(CN3CCOCC3)nc3sc4c(c13)CCCC4)C2	-19%	0	11µM*	2%	?	1%
CCNC(=S)N/N=C/c1c(Cl)cccc1Cl	16%	-1	2.5µM*	2%	2.8µM*	3%
COc1ccc(NS(=O)(=O)c2cccc(C(=O)N/N=C/c3c(F)c(F)c(F)c(F)c3F)c2)cc1	10%	.	.	-2%	.	.
S=C(NCc1ccco1)N/N=C/c1cccnc1	7%	-2	11µM*	-9%	?	0%
S=c1[nH]nc(-c2ccncc2)n1/N=C/c1ccccc1	-25%	4	?	-4%	?	0%
Cc1cccc(C(=O)NC2CCN(C(=O)NCc3ccccc3)CC2)c1	25µM*	1	-34%	1%[57.1 µM]	9%	-3%
Cc1ccc(-n2nnnc2-c2cnn(-c3ccc(F)cc3)c2C(F)(F)F)cc1	3%	1	?	-7%	22µM*	-1%
C=CCNC(=S)N/N=C(\C)c1cc(OC)c(OC)c(OC)c1	-3%	2	2µM*	-11%	4.5µM*	1%
C/C(=N\NC(=O)Cc1ccc(Cl)cc1)c1ccc(F)cc1	20%	-6	?	-2%	-7%	-3%
CC1CCN(C2=C(NS(=O)(=O)c3ccc(Br)cc3)C(=O)c3ccccc3C2=O)CC1	2%	-17	-38%	-8%	?	1%
Cc1ccc(C)c(CN2C(=O)COc3ccccc32)c1	18%[57.1 µM]	0	0%	-1%[57.1 µM]	3%	7%
CC(=O)/C=C\c1cn(-c2ncc(C(F)(F)F)cc2Cl)c2ccccc12	6%[57.1 µM]	-2	25%	-11%	-3%	-6%
COc1ccc(-c2[nH]ncc2CN2CCC(C(=O)N3CCOCC3)CC2)c(F)c1	9%[57.1 µM]	3	0%	10%[57.1 µM]	-2%	7%
O=C(O)c1ccccc1NC(=S)NC(=O)c1cccc2ccccc12	-10%[57.1 µM]	-4	-2%	1%[57.1 µM]	5%	-2%
